Holding throughout (assay): DAPPL (digital affinity profiling via proximity ligation, sequencing); 10 mM Tris-HCl pH 7.5, 50 mM NaCl, 1 mM DTT, 4% glycerol, room temperature, 30 min; GST-TFs on glutathione beads, 16-mer random dsDNA library, 0.1% formaldehyde crosslink after washing; high values mean tight binding
What all share (conditions): protein: recombinant; tags: N-terminal GST; dsDNA, one strand shown

One experiment concerns the target T1, ELK1 (Homo sapiens, UniProt P19419 1-428).
T1 sequence: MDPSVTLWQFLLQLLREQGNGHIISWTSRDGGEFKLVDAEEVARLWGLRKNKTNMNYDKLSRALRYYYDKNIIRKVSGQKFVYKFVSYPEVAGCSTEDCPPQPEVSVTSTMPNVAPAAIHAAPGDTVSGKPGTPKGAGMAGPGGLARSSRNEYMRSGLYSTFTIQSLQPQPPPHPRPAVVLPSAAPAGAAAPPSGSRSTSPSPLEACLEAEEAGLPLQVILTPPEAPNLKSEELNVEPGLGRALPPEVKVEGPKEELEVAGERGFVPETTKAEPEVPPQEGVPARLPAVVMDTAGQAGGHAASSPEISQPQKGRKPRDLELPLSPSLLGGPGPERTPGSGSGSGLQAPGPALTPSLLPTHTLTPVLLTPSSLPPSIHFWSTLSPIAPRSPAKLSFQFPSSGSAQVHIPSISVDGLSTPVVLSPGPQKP
Put shortly:
(§1)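 A tag-only sample was pooled with DNA-barcoded human transcription factors that had been expressed in yeast as GST fusions and captured on glutathione beads. The pools were incubated for 30 min at room temperature with 200 nmole of a random double-stranded 16-mer DNA library in Tris/NaCl/DTT/glycerol buffer, then washed, crosslinked with 0.1% formaldehyde, proximity-ligated (BsaI/T4 ligase, 1 h, 37 °C), PCR-amplified and sequenced on an Illumina NextSeq500. Binding signal is each hexamer's read frequency for a factor divided by its frequency for the tag-only sample.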

The next experiment deals with T2, GABPA (Homo sapiens, UniProt Q06546 1-454).
T2 sequence: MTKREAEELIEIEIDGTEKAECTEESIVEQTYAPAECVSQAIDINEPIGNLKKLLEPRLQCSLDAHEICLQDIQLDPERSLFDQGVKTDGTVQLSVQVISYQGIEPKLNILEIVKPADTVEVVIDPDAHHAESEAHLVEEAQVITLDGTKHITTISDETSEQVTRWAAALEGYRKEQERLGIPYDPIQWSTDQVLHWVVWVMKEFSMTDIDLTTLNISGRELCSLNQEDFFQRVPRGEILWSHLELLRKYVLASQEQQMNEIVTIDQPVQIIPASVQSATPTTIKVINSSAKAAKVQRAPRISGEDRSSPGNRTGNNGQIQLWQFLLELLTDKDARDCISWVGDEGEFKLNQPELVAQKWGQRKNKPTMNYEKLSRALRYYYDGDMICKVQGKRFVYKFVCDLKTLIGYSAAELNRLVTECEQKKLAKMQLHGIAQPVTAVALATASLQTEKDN
An outline of the steps:
as §1

The target in the next experiment is T3, ERG (Homo sapiens, UniProt P11308 1-479).
T3 sequence: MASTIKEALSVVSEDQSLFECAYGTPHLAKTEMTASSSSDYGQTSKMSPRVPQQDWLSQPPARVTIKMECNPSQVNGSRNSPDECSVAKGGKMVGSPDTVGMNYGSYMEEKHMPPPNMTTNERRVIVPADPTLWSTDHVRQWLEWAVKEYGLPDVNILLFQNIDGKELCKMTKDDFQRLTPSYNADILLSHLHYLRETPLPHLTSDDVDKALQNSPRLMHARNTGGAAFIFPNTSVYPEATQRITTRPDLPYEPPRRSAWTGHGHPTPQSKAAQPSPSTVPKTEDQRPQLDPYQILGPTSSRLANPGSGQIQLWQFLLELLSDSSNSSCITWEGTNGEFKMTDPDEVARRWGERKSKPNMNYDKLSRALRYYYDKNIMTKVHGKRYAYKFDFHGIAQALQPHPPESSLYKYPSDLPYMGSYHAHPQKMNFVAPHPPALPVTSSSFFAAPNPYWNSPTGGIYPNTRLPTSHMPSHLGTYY
Put shortly: as §1

A further experiment addresses ELF1 (Homo sapiens, UniProt P32519 1-619). Put shortly: as §1
A further experiment deals with T4, EHF (Homo sapiens, UniProt Q9NZC4 1-300).
T4 sequence: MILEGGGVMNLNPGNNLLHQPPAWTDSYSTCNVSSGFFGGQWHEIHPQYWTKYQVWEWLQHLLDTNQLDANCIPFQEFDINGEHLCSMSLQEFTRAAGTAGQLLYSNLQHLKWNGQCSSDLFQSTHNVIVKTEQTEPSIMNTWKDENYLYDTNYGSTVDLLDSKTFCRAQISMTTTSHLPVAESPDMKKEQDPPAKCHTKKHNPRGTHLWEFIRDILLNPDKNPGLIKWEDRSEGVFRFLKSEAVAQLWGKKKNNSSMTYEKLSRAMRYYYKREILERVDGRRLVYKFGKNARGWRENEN
An outline of the steps: as §1

The next experiment addresses SPIB (Homo sapiens, UniProt Q01892 1-262). An outline of the steps: as §1
For the next experiment, the target named is T5, ELK3 (Homo sapiens, UniProt P41970 1-407).
T5 sequence: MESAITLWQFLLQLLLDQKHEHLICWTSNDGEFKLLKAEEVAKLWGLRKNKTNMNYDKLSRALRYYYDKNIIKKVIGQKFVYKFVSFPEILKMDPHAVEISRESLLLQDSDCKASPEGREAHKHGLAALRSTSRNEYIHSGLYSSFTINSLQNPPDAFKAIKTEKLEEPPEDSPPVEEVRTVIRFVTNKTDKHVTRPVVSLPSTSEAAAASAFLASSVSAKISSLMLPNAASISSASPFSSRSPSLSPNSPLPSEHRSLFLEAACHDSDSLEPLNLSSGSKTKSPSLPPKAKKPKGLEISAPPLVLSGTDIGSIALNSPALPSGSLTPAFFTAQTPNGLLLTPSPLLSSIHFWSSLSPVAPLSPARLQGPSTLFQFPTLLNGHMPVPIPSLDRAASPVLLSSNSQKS
Put shortly: as §1

The target of another experiment is ETV5 (Homo sapiens, UniProt P41161 1-510). An outline of the steps:
as §1

The target of a further experiment is T6, SPIC (Homo sapiens, UniProt Q8N5J4 1-248).
T6 sequence: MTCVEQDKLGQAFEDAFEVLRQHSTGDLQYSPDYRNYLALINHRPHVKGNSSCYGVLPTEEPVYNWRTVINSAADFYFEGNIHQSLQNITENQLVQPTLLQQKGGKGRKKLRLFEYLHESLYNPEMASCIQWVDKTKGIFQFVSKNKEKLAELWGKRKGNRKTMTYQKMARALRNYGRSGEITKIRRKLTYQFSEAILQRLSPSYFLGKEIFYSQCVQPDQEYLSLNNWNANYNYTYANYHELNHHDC
Put shortly: as §1

The next experiment deals with ELF4 (Homo sapiens, UniProt Q99607 1-663). Put shortly: as §1

This is an account of results in PMC7862700, “An all-to-all approach to the identification of sequence-specific readers for epigenetic DNA modifications on cytosine”.

Chain of ETV5 (P41161 whole entry): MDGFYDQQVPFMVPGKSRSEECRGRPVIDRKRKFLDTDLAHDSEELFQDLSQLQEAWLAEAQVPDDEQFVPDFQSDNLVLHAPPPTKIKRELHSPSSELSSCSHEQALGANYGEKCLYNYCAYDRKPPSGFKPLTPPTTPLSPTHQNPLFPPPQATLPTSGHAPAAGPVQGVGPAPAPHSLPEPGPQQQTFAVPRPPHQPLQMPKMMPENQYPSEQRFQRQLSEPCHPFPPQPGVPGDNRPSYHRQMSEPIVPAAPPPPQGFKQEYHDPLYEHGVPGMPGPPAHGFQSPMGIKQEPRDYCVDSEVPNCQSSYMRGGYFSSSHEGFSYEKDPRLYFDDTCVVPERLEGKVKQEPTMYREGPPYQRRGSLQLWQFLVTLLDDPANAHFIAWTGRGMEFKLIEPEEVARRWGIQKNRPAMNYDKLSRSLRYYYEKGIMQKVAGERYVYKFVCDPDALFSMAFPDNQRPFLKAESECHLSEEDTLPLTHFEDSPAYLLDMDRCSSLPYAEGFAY
Chain of ELF1 (P32519 whole entry): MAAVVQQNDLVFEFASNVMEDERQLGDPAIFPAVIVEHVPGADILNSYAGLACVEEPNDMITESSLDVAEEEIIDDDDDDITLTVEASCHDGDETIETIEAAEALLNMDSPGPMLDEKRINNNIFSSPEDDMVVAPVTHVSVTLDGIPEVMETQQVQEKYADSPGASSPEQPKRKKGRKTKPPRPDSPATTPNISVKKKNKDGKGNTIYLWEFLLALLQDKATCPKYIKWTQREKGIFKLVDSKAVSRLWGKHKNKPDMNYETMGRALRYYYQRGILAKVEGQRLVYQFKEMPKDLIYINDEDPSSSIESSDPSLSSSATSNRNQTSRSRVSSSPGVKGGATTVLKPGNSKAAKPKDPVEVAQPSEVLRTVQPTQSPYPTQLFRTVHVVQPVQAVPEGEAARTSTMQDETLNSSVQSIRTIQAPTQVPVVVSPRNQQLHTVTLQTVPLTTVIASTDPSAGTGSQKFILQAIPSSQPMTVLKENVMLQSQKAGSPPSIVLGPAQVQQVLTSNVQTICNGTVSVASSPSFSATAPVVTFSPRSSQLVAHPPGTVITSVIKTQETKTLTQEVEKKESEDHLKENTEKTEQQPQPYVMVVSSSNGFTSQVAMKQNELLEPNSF
Chain of SPIB (Q01892 whole entry): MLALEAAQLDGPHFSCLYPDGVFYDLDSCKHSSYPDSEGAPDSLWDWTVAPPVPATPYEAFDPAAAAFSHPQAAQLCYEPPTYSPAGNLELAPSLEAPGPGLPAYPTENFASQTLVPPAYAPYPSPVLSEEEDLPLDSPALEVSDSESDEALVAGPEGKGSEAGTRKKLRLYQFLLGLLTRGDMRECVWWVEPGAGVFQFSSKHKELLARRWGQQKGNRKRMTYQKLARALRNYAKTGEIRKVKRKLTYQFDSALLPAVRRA
Chain of ELF4 (Q99607 whole entry): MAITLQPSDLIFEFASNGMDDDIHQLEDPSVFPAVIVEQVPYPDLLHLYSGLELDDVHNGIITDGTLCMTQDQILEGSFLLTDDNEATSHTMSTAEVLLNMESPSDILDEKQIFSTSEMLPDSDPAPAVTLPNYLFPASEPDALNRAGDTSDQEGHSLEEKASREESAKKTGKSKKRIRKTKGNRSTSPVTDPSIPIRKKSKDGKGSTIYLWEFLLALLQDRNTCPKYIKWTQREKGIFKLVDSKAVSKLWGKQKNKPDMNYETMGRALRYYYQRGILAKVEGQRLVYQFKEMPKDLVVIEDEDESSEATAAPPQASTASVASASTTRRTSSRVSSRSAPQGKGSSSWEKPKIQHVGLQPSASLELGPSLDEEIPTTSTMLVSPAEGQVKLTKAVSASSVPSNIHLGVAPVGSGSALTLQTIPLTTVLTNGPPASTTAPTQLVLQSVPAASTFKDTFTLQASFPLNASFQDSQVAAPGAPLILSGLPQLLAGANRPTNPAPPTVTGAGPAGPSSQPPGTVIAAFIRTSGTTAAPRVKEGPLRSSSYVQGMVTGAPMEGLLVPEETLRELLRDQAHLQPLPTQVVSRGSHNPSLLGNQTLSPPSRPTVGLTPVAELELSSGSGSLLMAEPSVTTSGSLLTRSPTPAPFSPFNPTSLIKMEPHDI

Take CAAACA: the binding signal was 1.15 fold enrichment (6-mer frequency, TF over GST control) with ELK1; 1.18 fold enrichment (6-mer frequency, TF over GST control) with GABPA; 1.18 fold enrichment (6-mer frequency, TF over GST control) in the experiment with ERG; 1.08 fold enrichment (6-mer frequency, TF over GST control) in the experiment with ELF1; 1.09 fold enrichment (6-mer frequency, TF over GST control) with EHF; 1.13 fold enrichment (6-mer frequency, TF over GST control) with SPIB. Further, the binding signal in the experiment with ELK3 is 1.17 fold enrichment (6-mer frequency, TF over GST control); with ETV5, 1.13 fold enrichment (6-mer frequency, TF over GST control); with SPIC, 1.14 fold enrichment (6-mer frequency, TF over GST control); with ELF4 it was 1.14 fold enrichment (6-mer frequency, TF over GST control).
